± gives the standard deviation of the averaged measurements. Over roughly 1,600 compounds, “normalized growth (OD600, IQM-normalized) in LPM” has its median near 1; the lowest 2% begin near 0.014. The list comes from a sample in which the lowest values are over-represented; it also holds similar structures and randomly drawn compounds.
Each compound was assayed on Salmonella enterica serovar Typhimurium SL1344 (assay: normalized growth (OD600, IQM-normalized) in LPM (fraction of plate interquartile mean); higher = more bacterial growth (less inhibition)). Conditions: LPM pH 5.8; 10 µM; 16 h.
`Clc1ccccc1CN1CCc2sccc2C1` was tested, and the normalized growth was 1.02 ± 0.037.
Compound `O=C(N[C@H](CO)[C@H](O)c1ccc([N+](=O)[O-])cc1)C(Cl)Cl` has a normalized growth of 0.0146 ± 0.00075.
`CCCCCCCCCCCCCCCC(=O)OC[C@@H](NC(=O)C(Cl)Cl)[C@H](O)c1ccc([N+](=O)[O-])cc1` showed a normalized growth of 1.04 ± 0.082.
`O=C(O)CCC(=O)OC[C@@H](NC(=O)C(Cl)Cl)[C@H](O)c1ccc([N+](=O)[O-])cc1` was tested, and the normalized growth was 0.014 ± 0.00072.
With `C#C[C@]1(O)CC[C@H]2[C@@H]3[C@H](C)CC4=C(CCC(=O)C4)[C@H]3CC[C@@]21C` the normalized growth was 0.987 ± 0.048.
For `OCc1ccccc1O`, the normalized growth was 1.05 ± 0.04.
`CN(C/C=C/c1ccccc1)Cc1cccc2ccccc12` was tested, and the normalized growth was 0.885 ± 0.019.
Work on `CC(=O)N[C@@H]([C@@H](O)[C@H](O)[C@H](O)CO)[C@@H](O)CC(=O)C(=O)O` yielded a normalized growth of 1 ± 0.065.
`CC(C)(Oc1ccc(C(=O)c2ccc(Cl)cc2)cc1)C(=O)O` was tested, and the normalized growth was 0.976 ± 0.024.
`CC(=O)NCCCCCC(=O)O` was tested, and the normalized growth was 1.11 ± 0.034.
With `N#Cc1ccc2c(c1)N(CCCN1CCC(O)CC1)c1ccccc1S2` the normalized growth was 1.09 ± 0.035.
`O=C(O)C[C@H](O)C[C@H](O)/C=C/c1c(C2CC2)nc2ccccc2c1-c1ccc(F)cc1` was tested, and the normalized growth was 1.19 ± 0.13.
`N=C(N)c1ccc(N=NNc2ccc(C(=N)N)cc2)cc1` showed a normalized growth of 0.766 ± 0.035.
Compound `CC(=O)Nc1cccc(O)c1` has a normalized growth of 1.02 ± 0.014.
`Cc1c(NC(C)C)c(=O)n(-c2ccccc2)n1C` was tested, and the normalized growth was 0.981 ± 0.15.
In the case of `CCCCCCNC(=O)n1cc(F)c(=O)[nH]c1=O`, the normalized growth is reported as 0.007569 ± 7.1e-05.
`C[C@H]1O[C@@H](n2cc(F)c(=O)[nH]c2=O)[C@H](O)[C@@H]1O` showed a normalized growth of 0.412 ± 0.11.
In the case of `CCOC(=O)COc1ccc2c(=O)cc(-c3ccccc3)oc2c1`, the normalized growth is reported as 1.01 ± 0.035.
`OC[C@H]1O[C@H](O[C@H]2[C@H](O)[C@@H](O)C(O)O[C@@H]2CO)[C@H](O)[C@@H](O)[C@@H]1O` (stereo partly drawn) showed a normalized growth of 1.06 ± 0.12.
Work on `O=c1cc[nH]c(=O)[nH]1` yielded a normalized growth of 1.06 ± 0.04.
`O=c1[nH]cc(F)c(=O)[nH]1` showed a normalized growth of 0.0109 ± 0.0049.
Work on `Nc1nc(=O)[nH]cc1F` yielded a normalized growth of 0.742 ± 0.12.
Compound `COc1cc([C@@H]2c3cc4c(cc3[C@@H](O[C@@H]3O[C@@H]5CO[C@@H](c6cccs6)O[C@H]5[C@H](O)[C@H]3O)[C@H]3COC(=O)[C@H]23)OCO4)cc(OC)c1O` has a normalized growth of 0.882 ± 0.027.
Compound `O=C1c2cccc(O)c2C(=O)c2c(O)cccc21` has a normalized growth of 0.827 ± 0.05.
In the case of `CCN(CC)C(=O)/C(C#N)=C/c1cc(O)c(O)c([N+](=O)[O-])c1`, the normalized growth is reported as 0.924 ± 0.023.
Compound `C[C@]12CC[C@@H]3c4ccc(OC(=O)c5ccccc5)cc4CC[C@H]3[C@@H]1CC[C@@H]2O` has a normalized growth of 0.779 ± 0.061.
Compound `C/C=C(/C(=C/C)c1ccc(O)cc1)c1ccc(O)cc1` has a normalized growth of 1.04 ± 0.035.
`CO[C@H]1C[C@@H]2CC[C@@H](C)[C@@](O)(O2)C(=O)C(=O)N2CCCC[C@H]2C(=O)O[C@H]([C@H](C)C[C@@H]2CC[C@@H](O)[C@H](OC)C2)CC(=O)[C@H](C)/C=C(\C)[C@@H](O)[C@@H](OC)C(=O)[C@H](C)C[C@H](C)/C=C/C=C/C=C/1C` showed a normalized growth of 0.964 ± 0.048.
Compound `Cc1ccc(Nc2c(F)cccc2Cl)c(CC(=O)O)c1` has a normalized growth of 1.11 ± 0.053.
Work on `CCNC(=O)/C=C/c1cccc(Br)c1` yielded a normalized growth of 1.08 ± 0.035.
`COC(=O)/C=C/C(=O)OC` was tested, and the normalized growth was 1.42 ± 0.16.
Compound `Nc1nc(Cl)nc2c1ncn2[C@@H]1O[C@H](CO)[C@@H](O)[C@@H]1F` has a normalized growth of 1.11 ± 0.025.
For `CC1(C)[C@@H](O)CC[C@]2(C)[C@H]3C(=O)C=C4[C@@H]5C[C@@](C)(C(=O)O)CC[C@]5(C)CC[C@@]4(C)[C@]3(C)CC[C@@H]12`, the normalized growth was 0.906 ± 0.073.
`CC(=O)Nc1ncc([N+](=O)[O-])s1` showed a normalized growth of 0.899 ± 0.018.
`CCCCCCOc1ccccc1C(N)=O` showed a normalized growth of 1.01 ± 0.048.
Work on `COc1ccc2cc(C(C)C(=O)O)ccc2c1` (stereo not drawn) yielded a normalized growth of 1.07 ± 0.032.
For `CCC[C@@H]1C[C@@H](C(=O)N[C@@H]([C@H]2O[C@H](SC)[C@H](O)[C@@H](O)[C@H]2O)[C@@H](C)O)N(C)C1`, the normalized growth was 1.096 ± 0.0085.
`C=CC[C@@H]1/C=C(\C)C[C@H](C)C[C@H](OC)[C@H]2O[C@@](O)(C(=O)C(=O)N3CCCC[C@H]3C(=O)O[C@H](/C(C)=C/[C@@H]3CC[C@@H](O)[C@H](OC)C3)[C@H](C)[C@@H](O)CC1=O)[C@H](C)C[C@@H]2OC` showed a normalized growth of 0.857 ± 0.044.
With `CN(Cc1cnc2nc(N)nc(N)c2n1)c1ccc(C(=O)NC(CCC(=O)O)C(=O)O)cc1` (racemic) the normalized growth was 0.665 ± 0.054.
In the case of `COc1cc(/C=C/C(=O)N2CCCCCCC2)cc(OC)c1OC`, the normalized growth is reported as 0.961 ± 0.025.
For `CCn1cc(C(=O)O)c(=O)c2cc(F)c(N3CCNCC3)cc21`, the normalized growth was 0.0247 ± 0.0053.
With `CCCCC(O)c1ccccc1` (stereo not drawn) the normalized growth was 0.984 ± 0.032.
`C[C@@H]1NC(=O)[C@@H](N)CNC(=O)[C@H](C2CCNC(=N)N2)NC(=O)/C(=C/NC(N)=O)NC(=O)[C@H](CNC(=O)CC(N)CCCN)NC1=O.N=C1NCC[C@H]([C@@H]2NC(=O)/C(=C/NC(N)=O)NC(=O)[C@H](CNC(=O)C[C@@H](N)CCCN)NC(=O)[C@H](CO)NC(=O)[C@@H](N)CNC2=O)N1` showed a normalized growth of 0.985 ± 0.046.
Compound `O=[N+]([O-])c1ccc(O)c2ncccc12` has a normalized growth of 0.00762 ± 0.00015.
For `CC(C)(S)[C@@H](N)C(=O)O`, the normalized growth was 1.083 ± 0.0063.
Work on `Oc1c(I)cc(I)c2cccnc12` yielded a normalized growth of 0.58 ± 0.02.
`O=C(O)C1=C(CSc2nnnn2CS(=O)(=O)O)CS[C@@H]2[C@H](NC(=O)[C@H](O)c3ccccc3)C(=O)N12` gave a normalized growth of 1.01 ± 0.024.
In the case of `CN1CCN(c2cc3c(cc2F)c(=O)c(C(=O)O)cn3-c2ccc(F)cc2)CC1`, the normalized growth is reported as 0.0108 ± 0.00018.
For `CNC(=C[N+](=O)[O-])NCCSCc1csc(CN(C)C)n1`, the normalized growth was 1.15 ± 0.28.
`Cc1cnc(C(=O)O)c[n+]1[O-]` showed a normalized growth of 0.993 ± 0.078.
Compound `CCCCCCCCCC(=O)N[C@@H](Cc1c[nH]c2ccccc12)C(=O)N[C@@H](CC(N)=O)C(=O)N[C@@H](CC(=O)O)C(=O)N[C@@H]1C(=O)NCC(=O)N[C@@H](CCCN)C(=O)N[C@@H](CC(=O)O)C(=O)N[C@H](C)C(=O)N[C@@H](CC(=O)O)C(=O)NCC(=O)N[C@H](CO)C(=O)N[C@@H]([C@H](C)CC(=O)O)C(=O)N[C@@H](CC(=O)c2ccccc2N)C(=O)O[C@@H]1C` [DAPTOMYCIN (5 millimolar/DMSO)] has a normalized growth of 1.02 ± 0.057.
Compound `O=C(OC[C@H]1O[C@@H](OC(=O)c2cc(O)c(O)c(OC(=O)c3cc(O)c(O)c(O)c3)c2)[C@H](OC(=O)c2cc(O)c(O)c(OC(=O)c3cc(O)c(O)c(O)c3)c2)[C@@H](OC(=O)c2cc(O)c(O)c(OC(=O)c3cc(O)c(O)c(O)c3)c2)[C@@H]1OC(=O)c1cc(O)c(O)c(OC(=O)c2cc(O)c(O)c(O)c2)c1)c1cc(O)c(O)c(OC(=O)c2cc(O)c(O)c(O)c2)c1` has a normalized growth of 1.08 ± 0.013.
`CC(=O)Nc1ccc(S(=O)(=O)c2ccc(NC(C)=O)cc2)cc1` was tested, and the normalized growth was 0.889 ± 0.067.
For `CS(=O)(=O)c1ccc(C2=C(c3ccccc3)C(=O)OC2)cc1`, the normalized growth was 1.07 ± 0.11.
`CC(=O)NC(Cc1ccccc1)C(=O)O` (stereo not drawn) gave a normalized growth of 0.957 ± 0.064.
Work on `Nc1[nH]cnc2ncnc1-2` yielded a normalized growth of 0.993 ± 0.02.
Compound `CCCCCCCCCCCCCCCCCCCCCCO` has a normalized growth of 1.11 ± 0.1.
Compound `CCn1cc(C(=O)O)c(=O)c2cc(F)c(N3CCNCC3)nc21` has a normalized growth of 0.0514 ± 0.033.

— the supplement of paper PMC6331611
